HT1080 IDH1KD tx – toxicity to HT-1080 IDH1 knockdown cells (counter line); Potency, µM (titrated, usually from 46.1 µM), most hits filed as cytotoxic; HT-1080 IDH1 knockdown viability, ATP luminescence, 48 h; AID 686971; 360,000 tested, 2% active
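After a 2 h attachment period, IDH1KD HT-1080 cells took pin-transferred compound for 48 h at 37 °C; ATP-based luminescence after 10 min room-temperature reagent incubation reported viability.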
KB-3-1 cytotox – kills parental KB-3-1 adenocarcinoma cells. KB-3-1 viability, CellTiter-Glo ATP luminescence, 72 h. Potency, µM (titrated, usually from 46.1 µM), usual class: cytotoxic. 400,000 tested, 1.4% active. AID 1347075; further: nearly all actives have a fitted effect of over 60% in size
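Cytotoxicity in the drug-sensitive parental line KB-3-1 was scored as loss of CellTiter-Glo luminescence following 72 h incubation with compound. Values come from curve fitting of normalized concentration-response data.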
KB-V1 MDR tox – KB-V1 MDR subline cytotoxicity. 400,000 tested, 3.4% active. KB-V1 MDR cells viability, CellTiter-Glo, 72 h. Potency, µM (series often up to 46.1 µM), most hits filed as cytotoxic; further: nearly all actives have a fitted effect of over 60% in size
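Compound-treated KB-V1 multidrug-resistant cells, 72 h, 37 degrees C; viability by CellTiter-Glo. Fitted qHTS curves give the values.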
HT1080-NT tox – kills 2HG-producing HT-1080-NT fibrosarcoma cells. AID 686970. Potency, µM (doses to about 46.1 µM), most hits filed as cytotoxic. 360,000 tested, 1.6% active. HT-1080-NT fibrosarcoma viability, CellTiter-Glo ATP luminescence, 48 h;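 further: NT is the 2HG producing partner of a matched IDH1 knockdown line; nearly all actives have a fitted effect of over 55% in size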
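Fibrosarcoma NT cells, 750 per well in 5% FBS RPMI, were exposed to compound for 48 hours. Viability: CellTiter-Glo luminescence.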
Of the large screens only hits and unclear results are named; the others gave an inactive call; ! = a repeat was not active. Sampled rows, rich in hits. Any-hit rate of the full collection: about 5.7%. The call rests on the fitted dose curve; in most records, active means well fitted curve in the direction sought with a large enough effect; inconclusive means small, poorly fitted or top-dose-only effect, or another doubt; inactive means no such curve, though single readings can be large; an effect the other way counts as inactive or inconclusive.

CC(C)N(Cc1nc(-c2ccc(Cl)cc2)no1)C(=O)c1ccco1	KB-3-1 cytotox inconclusive (no result: HT1080 IDH1KD tx, HT1080-NT tox)
CC(C)(C)C1CCC(CN2C(Nc3ccccc3)=NC[C@@H]2Cc2ccccc2)CC1 (some centres not stated)	KB-3-1 cytotox inconclusive, KB-V1 MDR tox 18.4µM
Cc1cc(OCC(=O)Nc2ccc(C(=O)OC3CCCCC3)cc2)ccc1Cl	none (no result: HT1080 IDH1KD tx, HT1080-NT tox)
COc1ccc(CC(=O)NCc2ccccc2)cc1	HT1080 IDH1KD tx 8.2µM, KB-3-1 cytotox inconclusive, HT1080-NT tox inconclusive
CC(=O)c1cc(-c2ccccc2)n(CC(=O)NCc2ccccc2C)c1C	none (no result: HT1080 IDH1KD tx, HT1080-NT tox)
CCc1ccccc1NC(=O)C1CCCN(C(=O)c2cnn(-c3ccccc3)c2-n2cccc2)C1 (configuration not stated)	none (no result: HT1080 IDH1KD tx, HT1080-NT tox)
CC(=O)OCC(=O)[C@H]1CC[C@H]2[C@@H]3CCC4=CC(=O)CC[C@]4(C)[C@H]3CC[C@]12C	KB-3-1 cytotox inconclusive, KB-V1 MDR tox 14.6µM
Cc1ccc(NC(=O)c2ccc3snnc3c2)cc1Cl	none (no result: HT1080 IDH1KD tx, HT1080-NT tox)
Cc1ccc(NC(=O)CSc2ccccc2NC(=O)c2ccccc2Cl)cc1Cl	KB-3-1 cytotox inconclusive, KB-V1 MDR tox 3.7µM
CC(Nc1nc(N2CCCCC2)nc2ccccc12)c1ccccc1 (configuration not stated)	HT1080 IDH1KD tx inconclusive, KB-3-1 cytotox 11µM, KB-V1 MDR tox inconclusive, HT1080-NT tox inconclusive
Cc1ccc2ccccc2c1C(O)c1ncc(-c2ccccc2F)[nH]1 (configuration not stated)	none
CC(C)C(=O)N[C@H]1CCC2C3CC=C4C[C@@H](O)CC[C@]4(C)C3CC[C@@]21C (some centres not stated)	none
CCOc1ccccc1NC(=O)N1CCN(Cc2cc(=O)n3nc(-c4ccc(C)cc4)sc3n2)CC1	none (no result: HT1080 IDH1KD tx, HT1080-NT tox)
N#Cc1cnn(-c2cc(Cl)ccc2Cl)c1N	none
CCCCN1CCc2c(c3ccccc3n2Cc2ccccc2)C1	HT1080 IDH1KD tx inconclusive, HT1080-NT tox inconclusive
O=C(CC1S/C(=N/N=C/c2cccs2)NC1=O)Nc1ccc(Cl)cc1 (configuration not stated)	none
O=C(N/N=C\c1cccc([N+](=O)[O-])c1O)C1COc2ccccc2O1 (configuration not stated)	HT1080 IDH1KD tx inconclusive, HT1080-NT tox inconclusive
Oc1c(C(c2ccccn2)N2CCC(Cc3ccccc3)CC2)cc(Cl)c2cccnc12 (configuration not stated)	HT1080 IDH1KD tx 21µM, KB-3-1 cytotox inconclusive, KB-V1 MDR tox 2.6µM, HT1080-NT tox inconclusive
CC(/C=N/NC(=O)c1n[nH]c2c1CCC2)=C\c1ccccc1	HT1080 IDH1KD tx 0.37µM, KB-3-1 cytotox 0.33µM, KB-V1 MDR tox 0.21µM, HT1080-NT tox 0.18µM
Cc1ccc(NC(=O)CN(c2ccccc2)S(=O)(=O)N(C)C)cc1	KB-V1 MDR tox 15µM
COc1ccc(CN(CC(=O)NC2CCCC2)C(=O)CN2C(=O)COc3ccccc32)cc1	none
COc1ccc(CN(Cc2ccccn2)C(=O)CN2C(=O)C(C)Oc3ccccc32)cc1 (configuration not stated)	KB-V1 MDR tox 2.1µM
COc1ccccc1CNC(=O)CCCCn1c(=O)c2ccccc2n(Cc2ccccc2C)c1=O	KB-3-1 cytotox inconclusive (no result: HT1080 IDH1KD tx, HT1080-NT tox)
Cc1cc(C)cc(NS(=O)(=O)c2ccc3c(c2)c(=O)n(C)c(=O)n3C)c1	HT1080 IDH1KD tx 3.2µM, KB-3-1 cytotox 8.2µM, KB-V1 MDR tox inconclusive, HT1080-NT tox 6.3µM
C=CCOC(=O)C1=C(C)NC(=O)NC1c1cn(-c2ccccc2)nc1-c1cccs1 (configuration not stated)	HT1080 IDH1KD tx 10µM, KB-V1 MDR tox 21µM, HT1080-NT tox inconclusive
FC(F)(F)c1cccc(CN2CCC(c3cc(-c4cccs4)n[nH]3)CC2)c1	HT1080 IDH1KD tx 5.2µM, KB-3-1 cytotox inconclusive, KB-V1 MDR tox inconclusive, HT1080-NT tox 7.3µM
COC(=O)c1cc(OC)c(OC)cc1NC(=O)c1c(-c2ccccc2Cl)noc1C	KB-3-1 cytotox inconclusive, KB-V1 MDR tox 3.3µM
O=Nc1ccc(NOC(=O)c2ccccc2Br)cc1	KB-V1 MDR tox inconclusive
COc1cc(/C=C(\C#N)c2ccccn2)cc(OC)c1O	KB-3-1 cytotox 7.3µM, KB-V1 MDR tox inconclusive
Cc1ccc(-c2csc3nc[nH]c(=S)c23)cc1C	HT1080 IDH1KD tx 21µM, KB-3-1 cytotox inconclusive, KB-V1 MDR tox 13µM, HT1080-NT tox inconclusive
COc1ccc(C(=O)CC(=O)c2ccc(OC)cc2)cc1	KB-V1 MDR tox inconclusive
O=C(CN1CCOCC1)Nc1cccc(C(=O)Nc2cccc(C(F)(F)F)c2)c1	none
Cc1cc(N2CCN(c3ccc(C(F)(F)F)cc3[N+](=O)[O-])CC2)c2ccccc2n1	HT1080 IDH1KD tx inconclusive, KB-3-1 cytotox inconclusive, HT1080-NT tox inconclusive
COc1cc(OC)cc(-c2nc3n(n2)C(c2ccccc2)C(C(N)=O)=C(C)N3)c1 (configuration not stated)	none (no result: HT1080 IDH1KD tx, HT1080-NT tox)
CC1C/C(=C/c2ccccn2)C(=O)/C(=C/c2ccccn2)C1 (configuration not stated)	HT1080 IDH1KD tx 0.581µM, KB-3-1 cytotox inconclusive, HT1080-NT tox 0.651µM
O=C(CSc1nnc(-c2ccncc2)n1-c1ccccc1)Nc1ccc(F)cc1	none (no result: HT1080 IDH1KD tx, HT1080-NT tox)
COc1cccc(-n2c(C)nc3c(cnn3-c3ccc(C)c(C)c3)c2=O)c1	KB-3-1 cytotox inconclusive (no result: HT1080 IDH1KD tx, HT1080-NT tox)
Cc1ccc2c(c1)C(=O)C(=O)N2CC1COc2ccccc2O1 (configuration not stated)	HT1080 IDH1KD tx inconclusive, KB-3-1 cytotox inconclusive, KB-V1 MDR tox 21µM
Cn1cnc2nc(Cl)nc(Cl)c21	HT1080 IDH1KD tx inconclusive, KB-3-1 cytotox 3.3µM, KB-V1 MDR tox 3.7µM, HT1080-NT tox inconclusive
CCc1cc(=O)oc2c3c(cc(OCC(=O)Nc4cccnc4)c12)OC(C)(C)CC3	KB-V1 MDR tox 16µM
CCCCC(CC)CNC(=O)CCCn1c(=O)[nH]c2ccsc2c1=O (configuration not stated)	none (no result: HT1080 IDH1KD tx, HT1080-NT tox)
CN(C)CCCNc1nc2cc(-c3cccc(Cl)c3)sc2c(=O)n1C	HT1080 IDH1KD tx 16µM, HT1080-NT tox inconclusive
O=C1CSC2(C(=O)N(Cc3ccccc3F)c3ccccc32)N1c1ccc(F)cc1 (configuration not stated)	KB-3-1 cytotox inconclusive, KB-V1 MDR tox 16µM (no result: HT1080 IDH1KD tx, HT1080-NT tox)
CCCCn1c(CNC(=O)C23CC4CC(CC(C4)C2)C3)nnc1SC(C)CC (configuration not stated)	HT1080 IDH1KD tx inconclusive, KB-3-1 cytotox inconclusive, KB-V1 MDR tox 20.6µM, HT1080-NT tox inconclusive
O=[N+]([O-])c1ccc(NC2CCCC2)cc1	KB-V1 MDR tox inconclusive
CCc1nc(N)nc(N)c1-c1ccc(Cl)c(N=[N+]=[N-])c1	HT1080 IDH1KD tx 2.9µM, KB-3-1 cytotox 12µM!, KB-V1 MDR tox 16µM, HT1080-NT tox inconclusive
CC(C)(C)c1ccc(CC(=O)N2CCC2(C)C(=O)Nc2cccc3ccccc23)cc1 (configuration not stated)	HT1080 IDH1KD tx inconclusive, HT1080-NT tox inconclusive
Cc1cccc(/C=N/NC(=O)c2cc(-c3cccnc3)nc3ccccc23)c1	none
CCNC(=S)N(Cc1ccco1)Cc1cc2cc(OCC)ccc2[nH]c1=O	KB-V1 MDR tox inconclusive
CCN(CC(=O)NCc1ccc(F)cc1)Cc1cc(=O)n2ccsc2n1	none
CC(=O)NC(c1cccs1)c1cc([N+](=O)[O-])c2cccnc2c1O (configuration not stated)	HT1080 IDH1KD tx 10µM, KB-3-1 cytotox inconclusive, HT1080-NT tox inconclusive

Screening data deposited in PubChem BioAssay by National Center for Advancing Translational Sciences (NCATS).
